Data published in the supplement of paper PMC6555819.

What was measured:
Assay in all cases: PBM binding z-score (relative to random genomic background probes); higher = stronger binding; sequences stand for … in GC…GCGATTGACAGCGTAGAATGAAGG
[1] = system: FXR:RXRa (NR concentration 270 nM, RXRa partner concentration 90 nM)
Procedure, shortened: (§1)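 Antibodies against each partner of ligand-free nuclear receptor dimers (one per run) detected binding on custom Agilent 4×180K protein-binding microarrays after 1 h incubation. The double-stranded probes had 34-nt variable regions carrying direct-repeat seeds, single-nucleotide variants, half-site ablations and random human genomic background sequences. Binding z-scores, from regression-normalized fluorescence, use the random background probes as reference.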

[2] = system: LXRa:RXRa (NR concentration 270 nM, RXRa partner concentration 90 nM)
Procedure, shortened: as §1

[3] = system: LXRa homodimer (NR concentration 270 nM)
Procedure, shortened: as §1

[4] = system: LXRb:RXRa (NR concentration 270 nM, RXRa partner concentration 90 nM)
Procedure, shortened: as §1

[5] = system: LXRb homodimer (NR concentration 270 nM)
Procedure, shortened: as §1

[6] = system: PPARa:RXRa (NR concentration 270 nM, RXRa partner concentration 90 nM)
Procedure, shortened: as §1

[7] = system: PPARg:RXRa (NR concentration 180 nM, RXRa partner concentration 90 nM)
Procedure, shortened: as §1

[8] = system: PPARg:RXRa 270nM:90nM, anti-RXR (NR concentration 270 nM, RXRa partner concentration 90 nM)
Procedure, shortened: as §1

[9] = system: PPARg:RXRa 30nM:10nM, anti-RXR (NR concentration 30 nM, RXRa partner concentration 10 nM)
Procedure, shortened: as §1

[10] = system: PPARg:RXRa 90nM:30nM, anti-RXR (NR concentration 90 nM, RXRa partner concentration 30 nM)
Procedure, shortened: as §1

[11] = system: PPARg:RXRa DBDmut IVT, anti-RXR (DBD mutation: RXRa K156A/R161A, NR concentration 270 nM, RXRa partner concentration 90 nM)
Procedure, shortened: as §1

[12] = system: PPARg:RXRa IVT, anti-PPARg (NR concentration 270 nM, RXRa partner concentration 90 nM)
Procedure, shortened: as §1

[13] = system: PPARg DBDmut:RXRa IVT, anti-PPARg (DBD mutation: PPARg1 K132A/R137A, NR concentration 270 nM, RXRa partner concentration 90 nM)
Procedure, shortened: as §1

[14] = system: PPARg DBDmut IVT, anti-PPARg (DBD mutation: PPARg1 K132A/R137A, NR concentration 270 nM)
Procedure, shortened: as §1

[15] = system: PPARg homodimer (NR concentration 180 nM)
Procedure, shortened: as §1

[16] = system: PXR:RXRa (NR concentration 270 nM, RXRa partner concentration 90 nM)
Procedure, shortened: as §1

[17] = system: PXR homodimer (NR concentration 270 nM)
Procedure, shortened: as §1

[18] = system: RARa:RXR (NR concentration 270 nM, RXRa partner concentration 90 nM)
Procedure, shortened: as §1

[19] = system: RARa homodimer (NR concentration 270 nM)
Procedure, shortened: as §1

[20] = system: RARb:RXRa (NR concentration 270 nM, RXRa partner concentration 90 nM)
Procedure, shortened: as §1

Sequence | PBM binding z-score [1] | PBM binding z-score [2] | PBM binding z-score [3] | PBM binding z-score [4] | PBM binding z-score [5] | PBM binding z-score [6] | PBM binding z-score [7] | PBM binding z-score [8] | PBM binding z-score [9] | PBM binding z-score [10] | PBM binding z-score [11] | PBM binding z-score [12] | PBM binding z-score [13] | PBM binding z-score [14] | PBM binding z-score [15] | PBM binding z-score [16] | PBM binding z-score [17] | PBM binding z-score [18] | PBM binding z-score [19] | PBM binding z-score [20]
CCGACTGGAGCAGAAAGGTTACCATACCATCCGG | 0.42 | 0.894 | -0.0298 | 0.813 | -0.611 | 1.77 | 1.61 | 2.5 | 0.683 | 2.24 | 0.54 | 0.511 | -0.716 | -0.66 | 0.708 | 1.02 | -0.102 | 2.11 | -0.788 | 1.52
TCTTGTAGATCAATAGAGCTTAAGAAAGTGCGCT | -0.769 | -0.425 | -0.995 | -0.356 | -0.706 | 0.188 | -0.467 | 0.973 | 2.31 | 1.85 | 1.24 | 0.112 | -0.281 | 0.00059 | -0.672 | -0.158 | -0.534 | -0.251 | -1.02 | -0.557
GGAACGAGGGCAAGTTGATTGCAGAGTTTGATGG | 1.16 | 0.697 | -0.325 | 0.396 | -0.755 | 1.84 | 0.925 | 1.03 | -0.0716 | 0.569 | 3.51 | 2.76 | 0.164 | -0.675 | 0.268 | 0.704 | 0.465 | 0.608 | -0.397 | 2.69
TCGAGTAGGTTAGTCTGGGCATTCAGCCAACATA | -0.238 | -0.131 | -0.19 | -0.216 | -1.35 | 0.169 | -0.258 | 0.528 | 0.844 | 0.781 | 1.92 | 1.79 | -0.593 | -0.623 | -0.00252 | -0.302 | -0.724 | -0.271 | -0.668 | -0.185
AATACAGGGTCACAAGGCCAGAGTAGGTACGAAT | 6.89 | 5.61 | 1.21 | 4.47 | 1.18 | 5.99 | 7.38 | 6.69 | 3.96 | 5.46 | 3.6 | 5.38 | 1.96 | 1.5 | 1.69 | 4.03 | 0.719 | 4.97 | 1.18 | 4.6
ACTAGTTGGTCAGCTGAGGTCAAACACAATTCGG | 3.81 | 4.24 | 4.08 | 4.26 | 1 | 4.22 | 1.65 | 2.34 | 0.396 | 1.55 | 1.45 | 2.49 | 0.694 | 0.579 | 3.02 | 6.03 | 3.32 | 5.18 | 2.07 | 3.62
GCAACGAGGGCAAGTTGATAGCAGAGTTTGATGG | 0.996 | 0.513 | -0.434 | 0.332 | -0.572 | 1.49 | 0.841 | 1 | 0.0166 | 0.481 | 2.75 | 1.85 | -0.194 | -0.32 | 0.288 | 0.924 | 0.464 | 0.816 | -0.0307 | 2.8
AGTCAAAGTTCACTAGGTAACCTAAGATTCAGCT | 5.37 | 5.38 | 3.76 | 3.3 | 1.13 | 4.71 | 7.18 | 6.5 | 4 | 5.96 | 3.06 | 5.17 | 0.689 | 0.943 | 2.98 | 4.37 | 4.07 | 3.78 | 1.73 | 4.7
TAGTCTAGGTCATGGGCCAGTATACCACGCGAAC | 4.42 | 3.68 | 1.27 | 2.58 | 1.74 | 4.88 | 7.25 | 6.37 | 3.68 | 6 | 5.8 | 6.96 | 3.12 | 2.31 | 2.49 | 1.57 | 0.209 | 2.78 | 0.751 | 3.95
CCGACTGGGGCAGGGTTACCATAACGCACAGCCA | 0.198 | 0.487 | -0.443 | 0.866 | -0.609 | 1.41 | 1.77 | 1.98 | 0.254 | 1.44 | 1.51 | 2.47 | -0.73 | -1.24 | 0.145 | 0.395 | -0.445 | 0.895 | -0.407 | 0.803
CCTGCTAGGTCCTGGTCAGCTAATCTACAGTATG | -0.334 | -0.452 | -0.575 | -0.318 | -1.07 | -0.283 | -0.294 | -0.442 | -0.574 | -0.403 | 0.239 | -0.294 | -1.02 | -0.479 | -0.652 | -0.461 | -0.864 | -0.0873 | -0.971 | 0.56
GCGACTGGGGCGAAGCAGGTTACCATAAGGTTGG | -0.35 | -0.539 | -0.81 | -0.315 | -1.13 | 0.234 | 0.378 | -0.549 | -0.972 | -0.732 | 0.93 | 0.737 | -1.9 | -1.09 | -0.411 | -0.249 | -0.709 | -0.0547 | -0.898 | 0.235
TCTATTAGTTGAAGGTCAACCGACGAGTCCGTTT | 3.86 | 4.66 | 4.55 | 3.9 | 1.95 | 3.95 | 1.56 | 3.57 | 3.89 | 3.78 | 2.82 | 2.45 | 1.21 | 0.836 | 3.86 | 4.22 | 2.78 | 4.4 | 3.23 | 4.02
